Pyk2 oligo antag – antagonists of human Pyk2 oligomerization | Q14289 | Q293 cells, Pyk2 FERM NanoBiT luminescence; active compounds read low | z-score (the deposit names both 25 µM and 10 µM) | 99,000 tested, 0.83% active;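 active means Z-score of -3 or lower, scaled per plate to the spread of control and sample wells; inactive means z-score above -3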;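 further: negative z-score means lost luminescence so less FERM oligomerization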
Target sequence (Q14289 whole entry, looked up): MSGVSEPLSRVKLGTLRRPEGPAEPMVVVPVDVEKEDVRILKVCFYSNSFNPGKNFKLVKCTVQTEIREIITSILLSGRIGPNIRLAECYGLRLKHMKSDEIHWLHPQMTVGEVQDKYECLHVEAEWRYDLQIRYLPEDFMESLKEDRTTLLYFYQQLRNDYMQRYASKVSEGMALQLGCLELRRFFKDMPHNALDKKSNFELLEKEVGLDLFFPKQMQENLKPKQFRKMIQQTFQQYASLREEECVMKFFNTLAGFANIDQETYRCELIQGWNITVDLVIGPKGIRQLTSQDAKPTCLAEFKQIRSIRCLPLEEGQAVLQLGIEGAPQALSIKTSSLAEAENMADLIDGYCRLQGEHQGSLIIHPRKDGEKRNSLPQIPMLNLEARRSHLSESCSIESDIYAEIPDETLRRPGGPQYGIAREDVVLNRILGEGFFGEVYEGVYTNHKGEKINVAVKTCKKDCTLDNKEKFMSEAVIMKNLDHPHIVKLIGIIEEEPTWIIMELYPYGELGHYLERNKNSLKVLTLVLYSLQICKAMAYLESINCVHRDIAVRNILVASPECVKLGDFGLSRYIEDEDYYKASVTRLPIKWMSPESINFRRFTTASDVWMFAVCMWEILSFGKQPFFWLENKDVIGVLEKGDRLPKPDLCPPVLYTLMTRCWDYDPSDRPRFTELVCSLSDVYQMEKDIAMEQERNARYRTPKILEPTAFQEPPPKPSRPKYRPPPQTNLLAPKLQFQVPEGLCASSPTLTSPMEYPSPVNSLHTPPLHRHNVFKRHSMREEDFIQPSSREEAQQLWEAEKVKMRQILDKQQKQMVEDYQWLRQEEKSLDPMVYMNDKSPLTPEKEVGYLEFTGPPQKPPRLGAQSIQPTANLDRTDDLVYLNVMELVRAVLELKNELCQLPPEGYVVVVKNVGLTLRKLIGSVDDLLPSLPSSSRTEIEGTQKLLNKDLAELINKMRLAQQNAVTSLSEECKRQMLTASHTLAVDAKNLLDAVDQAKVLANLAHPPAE
CYP2C9 inhib – blocks human cytochrome P450 2C9 | CYP2C9 Supersomes, luciferin-H conversion, luminescence | inhibition, % at 5 µM | 96,000 tested, 20% active;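 active means blocking of liver enzyme CYP2C9 beyond about 50% at 5 µM, limit read from the data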
Cav3 T inh – inhibitors of human Cav3.2 T-type calcium channel. O95180. Cav3.2-expressing cells, Fluo-4 calcium fluorescence FDSS; active compounds read low. B-score at 10 µM. 100,000 tested, 4% active. AID 449739;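 active means single-dose well whose peak fluorescence ratio is a statistical outlier from its plate by either plate-standardised score or position-corrected B-score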
CYP2C19 act – cytochrome P450 2C19 (human) activation; P33261; 96,000 tested, under 10 active; activation factor at 5 µM; recombinant CYP2C19, luciferin-H EGE luminescence; active compounds read high; 0 = fully inhibited enzyme, 1 = untreated enzyme; AID 1025;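 active means activation factor of at least 2 at 5 µM in the primary screen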
CYP2C9 activ – activators of human CYP2C9; P11712; 96,000 tested, 1.4% active; recombinant CYP2C9, luciferin-H conversion, luminescence; active compounds read high; factor 1 = untreated enzyme, 0 = blocked; AID 1024; activation factor at 5 µM;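 active means activation factor of 2 or more for CYP2C9 at a 5 µM dose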
CYP2C19 inhib – inhibitors of human CYP2C19. P33261. CYP2C19 Supersomes, luciferin-H EGE luminescence, 30 min. inhibition, % at 5 µM. 96,000 tested, 21% active;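 active means CYP2C19 inhibition above a set limit at 5 µM in the primary screen, cut at about 50% in these data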
Each line names hits and unclear results; the compound was inactive in the other large screens. Only some compounds are listed: those with a hit (about 27% of all), similar ones and a draw of the others.

O=C(CNS(=O)(=O)c1ccc(C(=O)N2CCCCC2)cc1)N1CCCCC1	none
COC(=O)c1cc2sc(Cl)cc2n1CC(=O)NCCC(C)C	none
O=C(OCn1nnc2ccccc2c1=O)C1CCCCC1	CYP2C9 inhib 53.2, CYP2C19 inhib 72.1
COc1ccccc1-n1c(SCC(=O)Nc2cccc(C)c2)nc2c(c1=O)SCC2	CYP2C9 inhib 74, CYP2C19 inhib 83 (no result: Pyk2 oligo antag)
Cc1cc(C)c(C#N)c(SCC(=O)NC(C)(C)C)n1	none (no result: Pyk2 oligo antag)
O=C(CCSc1ccccc1)Nc1nc2c(s1)CCCC2	none
CC(C)Cc1nnc(NC(=O)CSc2ccccn2)s1	CYP2C19 inhib 56
C=CCc1cccc2cc(NC(C)=O)c(=O)oc12	CYP2C9 activ 2.8
CC1CN(Cc2cc(=O)[nH]c(C3CC3)n2)CC(C)O1 (centres undefined)	none
CCCNS(=O)(=O)c1ccc(OCC(=O)Nc2ccc3c(c2)OCCO3)cc1	CYP2C9 inhib 70.3
COc1ccc(CCC(=O)N2c3ccccc3CC2C)cc1 (centres undefined)	CYP2C9 inhib 56.8, CYP2C19 inhib 96.3
CC(C)CCN1CC(C(=O)NCc2ccccc2)CC1=O (centres undefined)	Cav3 T inh -5.26
O=C(CSc1nc2ccccc2c(=O)n1-c1cccc(C(F)(F)F)c1)NC1CC1	CYP2C19 inhib 51.0
CC(C)(C)C(=O)/C(C#N)=c1\s/c(=C\c2ccncc2)c(=O)n1CCCN1CCOCC1	none (no result: Pyk2 oligo antag, Cav3 T inh)
C=CCn1c(=O)c2ccccc2n2c(SCC(N)=O)nnc12	none
COC(=O)c1ccsc1NC(=O)C1COc2ccccc2O1 (centres undefined)	none (no result: Pyk2 oligo antag, Cav3 T inh)
N#C/C(=C(/O)COC(=O)Cc1c[nH]c2ccccc12)c1nc2ccccc2[nH]1	CYP2C9 inhib 82, Cav3 T inh -7
CC(C)OC(=O)CSc1nc2ncc(Cl)cc2[nH]1	none
NCCn1c(-c2ccccc2)cc(C(=O)O)c1-c1ccccc1F	none (no result: Pyk2 oligo antag, CYP2C9 inhib, CYP2C19 act, CYP2C9 activ, CYP2C19 inhib)
CCC(CO)Nc1ncnc2c1cnn2-c1ccc(Cl)cc1 (centres undefined)	CYP2C9 inhib 65 (no result: Pyk2 oligo antag)
CCCCn1nnnc1NCc1ccc(N(CC)CC)cc1	CYP2C19 inhib 74
COC(=O)CN(c1ccccc1F)S(=O)(=O)c1ccccc1	none
Cc1nc2scc(-c3ccco3)c2c(=O)n1/N=C/N(C)C	CYP2C19 inhib 64.8
O=C(c1cccs1)c1cn(CC(=O)N2CCc3ccccc3C2)c2ccccc12	CYP2C9 inhib 91, CYP2C19 inhib 84
CC(C)OC(=S)N/C(=N\S(=O)(=O)c1ccccc1)c1ccccc1	CYP2C9 inhib 61
Cc1c(Cl)ccc2c1NC(=O)C21NC(CCC(N)=O)[C@H]2C(=O)N(c3ccc(Cl)cc3)C(=O)[C@H]21 (some centres undefined)	CYP2C9 inhib 70.4, CYP2C19 inhib 57.1
O=C(Nc1ccc(OC(F)F)c(Cl)c1)c1cccc(OC(F)F)c1	CYP2C19 inhib 88
COc1ccc(OC)c(S(=O)(=O)N(C)CC(=O)N2CCN(c3ccc(F)cc3)CC2)c1	none
CC(C)[C@@H](C(=O)OCC(=O)Nc1ccc2c(c1)OCO2)N1C(=O)c2ccccc2C1=O	CYP2C19 inhib 58.3
COc1cc(-c2nnc3n2N=C(c2ccccc2)CS3)cc(OC)c1OC	CYP2C9 inhib 67.5, CYP2C19 inhib 72.8
COc1ccc(OC)c(C2C(C(=O)Nc3ccc(F)cc3)=C(C)Nc3nc(CCCO)nn32)c1 (centres undefined)	none (no result: Pyk2 oligo antag)
C#CCOCCOCCOCCNc1nc(N2CCN(C(=O)C(Cc3ccc(O)cc3)n3cc(C(N)CC(C)C)nn3)CC2)nc(N2CCN(C(=O)C(Cc3cc4ccccc4[nH]3)n3cc(C(N)Cc4ccc(O)cc4)nn3)CC2)n1 (centres undefined)	none (no result: Pyk2 oligo antag, CYP2C9 inhib, CYP2C19 act, CYP2C9 activ, CYP2C19 inhib)
CC1(C)NC(=O)N(CCCCOc2ccc(Cl)cc2)C1=O	CYP2C19 inhib 86
CC(=O)c1cccc(NC(=O)C2CCCN(S(=O)(=O)c3ccc(F)cc3)C2)c1 (centres undefined)	CYP2C9 inhib 76, CYP2C19 inhib 87
CCOC(=O)C1C(=O)C=C(c2ccc(NS(C)(=O)=O)cc2)CC1c1ccco1 (centres undefined)	CYP2C9 inhib 75
O=C(NCc1ccncc1)c1cnccn1	none (no result: Cav3 T inh)
COc1ccc(NC(=O)c2ccccc2NC(=O)C2CCCO2)cc1 (centres undefined)	CYP2C9 inhib 80, CYP2C19 inhib 50
O=C(Nc1cccc(F)c1)C1CC(=O)N(c2ccc(Br)cc2)C1 (centres undefined)	CYP2C9 inhib 63, Cav3 T inh -5.4, CYP2C19 inhib 63
Cc1nnc(NC(=O)C2COc3ccccc3O2)s1 (centres undefined)	CYP2C9 inhib 86
CC(C)Cn1c(=O)c(C(=O)NCc2ccccn2)c(O)c2ccccc21	none
Cc1cc(NC(=O)Cc2cn3ccsc3n2)n(-c2ccccc2)n1	none
CCN1C(=O)C2(C(C#N)=C(N)Oc3c2c(C)nn3-c2ccccc2)c2ccccc21 (centres undefined)	CYP2C9 inhib 79, CYP2C19 inhib 61
CSC1=C(C#N)C(C)C2=C(CC(C)(C)CC2=O)N1 (centres undefined)	none
COc1ccc(S(=O)(=O)N2CCCC(C(=O)N3CCCCCC3)C2)cc1 (centres undefined)	CYP2C19 inhib 80
O=C(NC1CCCCC1)C(c1ccccc1F)N(Cc1ccco1)C(=O)Cn1nnc2ccccc21 (centres undefined)	none (no result: Cav3 T inh)
C[C@]12CC[C@@H]3c4ccc(O)cc4CC[C@H]3[C@@H]1CC[C@@H]2OC(=O)CCC(=O)O	none (no result: Pyk2 oligo antag, CYP2C9 inhib, CYP2C19 act, CYP2C9 activ, CYP2C19 inhib)
Cc1ccc(N/C(CSC(N)=O)=N\S(=O)(=O)c2ccc(C)cc2)cc1	none
CN(C)c1ccc(NC(=O)Oc2ccccc2)cc1	CYP2C19 inhib 91
CSc1nc(-c2ccc(Cl)cc2)nn1S(=O)(=O)c1ccc(Cl)cc1	none (no result: CYP2C9 inhib, CYP2C19 act, CYP2C9 activ, CYP2C19 inhib)
CCOC(=O)C1=C(C)N(CCCC(=O)O)C(=O)NC1c1ccc(C(F)(F)F)cc1 (centres undefined)	none (no result: Pyk2 oligo antag, CYP2C9 inhib, CYP2C19 act, CYP2C9 activ, CYP2C19 inhib)
CCOC(=O)C1=C(C)Nc2ncnn2C1c1ccc2c(c1)OCO2 (centres undefined)	CYP2C9 inhib 62, CYP2C19 inhib 50
COc1ccccc1CNC(=O)CCS(=O)(=O)c1cccc2nonc12	CYP2C9 inhib 59.0, CYP2C19 inhib 91.0
C[C@]12CC[C@@H]3c4ccc(O)cc4CC[C@H]3[C@@H]1C[C@@H](O)[C@@H]2O	Cav3 T inh -4.6 (no result: Pyk2 oligo antag, CYP2C9 inhib, CYP2C19 act, CYP2C9 activ, CYP2C19 inhib)
CCCCn1nnnc1NCc1ccc(C)s1	none (no result: CYP2C9 inhib, CYP2C19 act, CYP2C9 activ, CYP2C19 inhib)
Cc1sc(NC(=O)Cn2nc(C(F)(F)F)cc2C)c(C(=O)OC(C)C)c1C	CYP2C9 inhib 61.9 (no result: Cav3 T inh)
CC[C@H]1OC(=O)[C@H](C)[C@@H](O[C@H]2C[C@@](C)(OC)[C@@H](O)[C@H](C)O2)[C@H](C)[C@@H](O[C@@H]2O[C@H](C)C[C@H](N(C)C)[C@H]2O)[C@](C)(OC)C[C@@H](C)C(=O)[C@H](C)[C@@H](O)[C@]1(C)O	none (no result: Pyk2 oligo antag, CYP2C9 inhib, CYP2C19 act, CYP2C9 activ, CYP2C19 inhib)
COc1ccc2c(c1)C1NC(=S)NC(C)(O2)C1C(=O)Nc1ccccc1C (centres undefined)	none
CC(=O)c1ccc(OCC(O)CN2CCN(CC(O)COc3ccc(C(C)=O)cc3)CC2)cc1 (centres undefined)	none (no result: CYP2C9 inhib, CYP2C19 act, CYP2C9 activ, CYP2C19 inhib)
CN1C(=O)C(O)(C2COC(C)(C)CC2=O)c2cc(Br)ccc21 (centres undefined)	CYP2C19 inhib 54
CN(C)S(=O)(=O)c1cc([N+](=O)[O-])ccc1N1CCCCCC1	none
CCCSc1nc(N)c2c3c(sc2n1)CN(C)CC3	CYP2C19 inhib 82 (no result: Cav3 T inh)
Cc1cc(C(=O)NC2CCCc3ccccc32)no1 (centres undefined)	none

Source: PubChem BioAssay (several laboratories)
